{"source": "PubChem BioAssay (NCI)", "note": "The panel holds about 83,000 compounds, 20% with a hit somewhere; the sample as a whole holds those more often.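 Assay: single dose, 48 h. Readout: percent growth (0 = no net growth; negative = cell death). Active: <10.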 A number with no mark means an inactive call. Calls of active or inactive are those of the source."}
{"system": "SN12C renal", "test": "NCI-60 one-dose screen, 48 h (100 = growth as untreated, 0 = no growth, -100 = all killed)", "conditions": "10 µM unless noted"}
{"smiles": "COc1nc(OC)nc(-c2cc(C(=O)c3ccc(Br)cc3)n3cc(C)cc(C)c23)n1", "growth": "48%"}
{"smiles": "CC(=O)OCC(=O)[C@@]1(O)[C@H](C)C[C@H]2[C@@H]3C=C(C)C4=Cc5c(cnn5-c5ccc(F)cc5)C[C@]4(C)[C@H]3[C@@H](O)C[C@@]21C", "growth": "40.5%"}
{"smiles": "Brc1c(-c2ccncc2)nc2n1CCS2", "growth": "91.7%"}
{"smiles": "CC(=O)/C(=C\\c1c(-c2ccccc2)[nH]c2ccccc12)S(=O)(=O)c1ccccc1", "growth": "5.37% (active)"}
{"smiles": "COc1ccc(/C=N/c2cc(C(C)(C)C)nn2-c2ccccc2)cc1", "growth": "102%"}
{"smiles": "CCC1(CC)C(OC)NC(Br)=C(C#N)C1(C#N)C(N)=O", "note": "(stereo not given)", "growth": "106%"}
{"smiles": "COc1ccc(CN2C(=O)/C(=C\\C(=O)c3ccc(OCCN4CCCC4)cc3)c3ccccc32)cc1", "growth": "49.8%"}
{"smiles": "COc1ccc(/C=C2\\SC(=O)N(Cc3cc(=O)oc4ccc(OC)cc34)C2=O)cc1", "growth": "90.7%"}
{"smiles": "c1cc(C2CCCCC2)ccc1OCCCCCCN1CCNCC1", "growth": "59.1%"}
{"smiles": "COc1cc(/C=C/C(=O)/C=C(/C=C/c2ccc(OC(C)=O)c(OC)c2)OB(F)F)ccc1OC(C)=O", "growth": "42.3%"}
{"smiles": "Cc1c([C@H](C(Cl)Cl)[C@H](O)[C@H]2C[C@H](C)C(=O)O2)ccc2c1C(=O)[C@H]1[C@H]2C[C@@H](Br)[C@@]23O[C@@H](CO[C@H]2O)CC13C", "note": "(stereo not given in full)", "growth": "25.1%"}
{"smiles": "O=C1/C(=N\\c2cc(=O)[nH]n2S(=O)(=O)c2ccccc2)Nc2ccccc21", "growth": "98.2%"}
{"smiles": "N=C(N)c1ccc(-c2ccc(-c3ccc(Cl)cc3)s2)s1", "growth": "-50% (active)"}
{"smiles": "COc1cc([C@@H]2c3cc4c(cc3[C@H](O)[C@H]3COC[C@@H]23)OCO4)cc(OC)c1OC", "growth": "90.5%"}
{"smiles": "O=Nc1c(-c2c(O)[nH]c3cc(Br)ccc23)[nH]c2ccccc12", "growth": "16.7%"}
{"smiles": "CC(C)(C)C(=O)OCOP(=O)(OCOC(=O)C(C)(C)C)C1CC(O)N(O)C1=O", "note": "(stereo not given)", "growth": "11.6%"}
{"smiles": "CC1(C)CC(=O)C2=C(C1)Oc1nc(N)c(C#N)c(N)c1C2c1ccc(F)cc1", "note": "(stereo not given)", "growth": "107%"}
{"smiles": "O=C1c2cc([N+](=O)[O-])ccc2-c2cc(Cl)c(NC(=O)C(F)(F)F)cc21", "growth": "112%"}
{"smiles": "COc1ccc(CNCCCN2C(=O)c3ccc4c5c(ccc(c35)C2=O)C(=O)N(CCCNCc2ccc(OC)c(OC)c2OC)C4=O)c(OC)c1OC", "growth": "-90.8% (active)"}
{"smiles": "O=C(Nc1ccccc1)Nc1ccc(Nc2ncnc3sc4c(c23)CCCC4)cc1", "growth": "99.3%"}
{"smiles": "O=S(=O)(Cc1cccc2c(CS(=O)(=O)c3ccc(Cl)cc3)cccc12)c1ccc(Cl)cc1", "growth": "98.6%"}
{"smiles": "COc1cc(CNC(=O)CCCC/C=C/C(C)C)ccc1OCc1nnc(Nc2ccccc2F)o1", "growth": "70.5%"}
{"smiles": "Nc1nc2c(c3ncncc13)C(c1cccc(C(F)(F)F)c1)Cc1ncncc1-2", "note": "(stereo not given)", "growth": "55.2%"}
{"smiles": "Cn1cnc2nc[nH]c2c1=S", "growth": "94.8%"}
{"smiles": "O=C(O)c1ccc(-c2nn(-c3ccc(C(=O)O)cc3)cc2CNc2ccc(Br)cc2)cc1", "growth": "111%"}
{"smiles": "O=C(N/N=C/c1coc2ccccc2c1=O)c1cc2oc(-c3ccccc3)cc2[nH]1", "growth": "120%"}
{"smiles": "CCC(C)C1NC(=O)C(CC(C)C)NC(=O)C(C)NC(=O)C(C(C)C)NC(=O)C(CCCCN)NC(=O)C(CC(C)C)NC(=O)C(C(C)C)NC(=O)[C@H](C)NC(=O)C(C(C)CC)NC(=O)C(CCCN=C(N)N)NC(=O)C(CCCCN)NC(=O)C(CCCN=C(N)N)NC(=O)C(CCCCN)NC(=O)C([C@H](C)CC)NC(=O)C(CCCCN)NC1=O", "note": "(stereo not given in full)", "growth": "10.9%"}
{"smiles": "C=CCN(C)C", "growth": "94.7%"}
{"smiles": "CCC(CCCN1C(=O)c2ccccc2C1=O)Nc1cc(OC)cc2cccnc12", "note": "(stereo not given)", "growth": "99.3%"}
{"smiles": "O=c1c(N=Nc2nccs2)c(-c2ccccc2)[nH]n1-c1nc(-c2ccccc2)cs1", "growth": "35%"}
{"smiles": "Cc1ccc(C(=O)Nc2ccc(CN3CCN(C)CC3)c(C(F)(F)F)c2)cc1C#Cc1cncc2ncccc12", "growth": "-98.2% (active)"}
{"smiles": "CCOC(=O)C1C(=O)C(=O)N(C(C)C)C1C(=O)OCC", "note": "(stereo not given)", "growth": "94.4%"}
{"smiles": "COc1cc2c(cc1OC)C(Cc1cc(OC)c(OC)cc1[N+](=O)[O-])=NCC2", "growth": "77.9%"}
{"smiles": "COc1ccc2c(c1)/C(=C1/S/C(=N/c3nnc(C)s3)NC1=O)C(=O)N2Cc1ccc(Br)cc1", "growth": "43.4%"}
{"smiles": "CCOP1(=O)CC(C)=C(Cl)C(P(=O)(O)O)C1", "note": "(stereo not given)", "growth": "99.3%"}
{"smiles": "O=C(O)CC1Cc2ccccc2C1C(=O)O", "note": "(stereo not given)", "growth": "95.2%"}
{"smiles": "Nc1cc2c(cc1Br)[nH]c(=O)c1ccccc12", "growth": "39.8%"}
{"smiles": "CCc1ccc(C(=Nc2ccc(N(C)C(=O)CN3CCN(C)CC3)cc2)c2c(O)[nH]c3ccc(C(=O)OC)cc23)cc1", "growth": "-57.4% (active)"}
{"smiles": "N#CCCCCCCCCCCC#N", "growth": "105%"}
{"smiles": "O=C1CSC(c2ccccc2Cl)N1c1nnc(-c2ccncc2)o1", "note": "(stereo not given)", "growth": "98.3%"}
